M1 ag: M1 muscarinic receptor agonists, primary screen, CHO-M1 cells, Fluo-4 calcium, agonist mode; Muscarinic acetylcholine receptor M1; Fluo-4 calcium fluorescence; active compounds read high; B-score at 10 µM; hit rate 3% among 64,000; AID 626, 2007;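 active = fluorescence rise, raw or as B-score row- and column-corrected plate score, outside the 99.7% band of its plate's samples, either direction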
Cav32 inh: Cav3.2 calcium influx blockers – cell-based, Fluo-4 calcium fluorescence, FDSS, MLSMR library, primary screen | Cav3.2-expressing cells; active compounds read low | B-score at 10 µM | hit rate 4% among 100,000 | AID 449739, 2010;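 active = single-dose well whose peak fluorescence ratio is a statistical outlier from its plate by either plate-standardised score or position-corrected B-score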
M1 antag: antagonists of rat M1 muscarinic receptor; hit rate 3.4% among 64,000; CHO-M1 cells, Fluo-4 calcium, ACh EC80 antagonist mode; active compounds read low; AID 628, 2007; Muscarinic acetylcholine receptor M1 (Rattus norvegicus), P08482; B-score at 10 µM;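 active = calcium fluorescence response, raw or row-and-column corrected B-score, differing from the plate sample mean either way at a set confidence level, mostly lower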
Pyk2 oligo antag: antagonists of Pyk2 self-association, primary screen, Q293 cells, FERM NanoBiT luminescence, HTS. hit rate 0.83% among 99,000. z-score (the deposit names both 25 µM and 10 µM). active compounds read low;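 active = Z-score of -3 or lower, scaled per plate to the spread of control and sample wells; inactive = z-score above -3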;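 note: negative z-score means lost luminescence so less FERM oligomerization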
Target sequence (Q14289 whole entry, looked up): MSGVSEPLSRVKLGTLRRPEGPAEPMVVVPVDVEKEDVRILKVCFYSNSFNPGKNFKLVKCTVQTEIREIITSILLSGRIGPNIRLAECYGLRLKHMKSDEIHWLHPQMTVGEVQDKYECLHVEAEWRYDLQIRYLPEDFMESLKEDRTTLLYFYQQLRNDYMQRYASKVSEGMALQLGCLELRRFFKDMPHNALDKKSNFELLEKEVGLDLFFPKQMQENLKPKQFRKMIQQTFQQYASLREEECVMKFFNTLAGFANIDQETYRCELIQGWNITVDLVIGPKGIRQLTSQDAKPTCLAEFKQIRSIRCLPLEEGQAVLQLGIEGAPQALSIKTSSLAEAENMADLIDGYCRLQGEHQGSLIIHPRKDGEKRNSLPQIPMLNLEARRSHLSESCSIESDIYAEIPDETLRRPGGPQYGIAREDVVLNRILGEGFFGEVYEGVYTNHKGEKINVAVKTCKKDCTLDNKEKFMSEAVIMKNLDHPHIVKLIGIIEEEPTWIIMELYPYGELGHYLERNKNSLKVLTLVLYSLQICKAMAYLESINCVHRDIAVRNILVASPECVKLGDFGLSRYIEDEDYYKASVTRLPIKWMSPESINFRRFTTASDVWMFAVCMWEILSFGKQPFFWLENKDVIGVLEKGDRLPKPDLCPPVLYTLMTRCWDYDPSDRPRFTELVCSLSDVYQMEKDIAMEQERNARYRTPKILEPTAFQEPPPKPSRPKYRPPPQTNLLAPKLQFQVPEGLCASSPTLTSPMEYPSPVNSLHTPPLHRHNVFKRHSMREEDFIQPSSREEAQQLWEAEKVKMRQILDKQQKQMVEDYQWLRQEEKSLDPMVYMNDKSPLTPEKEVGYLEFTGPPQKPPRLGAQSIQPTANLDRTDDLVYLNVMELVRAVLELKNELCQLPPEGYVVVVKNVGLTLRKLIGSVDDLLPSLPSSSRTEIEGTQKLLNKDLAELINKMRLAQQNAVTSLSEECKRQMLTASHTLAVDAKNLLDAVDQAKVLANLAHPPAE
Hits are given with their value. Most compounds without a hit are left out; they make up all but 7.1% or so of the library.

Results for Cc1cccc(N(CC(=O)NC2CCCC2)C(=O)c2cc3cc4cccc(C)c4nc3s2)c1C ?
Cav32 inh: -3.3; Pyk2 oligo antag: inactive

How did Clc1ccc(CSc2ncccn2)cc1 do in these assays?
M1 ag: inactive; Cav32 inh: inactive; M1 antag: inactive; Pyk2 oligo antag: inactive

What do the screens show for `O=C(Cn1c(C(F)(F)F)nc2ccccc21)N1CCCC1`?
Cav32 inh: inactive; Pyk2 oligo antag: inactive

How did Cc1cc(Nc2nc3ccccc3[nH]c2=O)n(-c2ccccc2)n1 do in these assays?
M1 ag: inactive; Cav32 inh: inactive; M1 antag: inactive; Pyk2 oligo antag: inactive

What do the screens show for `Cc1ccc(NC(=O)CCSCCC(=O)Nc2ccc(C)c(C)c2)cc1C`?
Cav32 inh: -6.8; Pyk2 oligo antag: inactive

Results for CCOC(=O)C1=C(C)N(CCCC(=O)O)C(=O)NC1c1cc2ccccc2c2ccccc12 (centres undefined) ?
Cav32 inh: inactive

Results for O=C(NCc1ccccc1)C1=C[C@@H](c2coc3ccccc3c2=O)C[C@@H](OCc2ccc(CO)cc2)O1 ?
Cav32 inh: inactive

Results for O=C(C1=C[C@@H](c2ccc(C(F)(F)F)cc2)C[C@@H](OCCCCO)O1)N1CCN(Cc2ccc3c(c2)OCO3)CC1 ?
Cav32 inh: inactive

Results for O=C(NCc1ccc(F)cc1)c1noc2c1CCCCC2 ?
M1 ag: inactive; Cav32 inh: inactive; M1 antag: inactive; Pyk2 oligo antag: inactive

How did Cc1nc2ccccc2c(=O)n1/N=C/c1ccccc1 do in these assays?
Cav32 inh: inactive; Pyk2 oligo antag: inactive

Results for Cc1cc(C)cc(-n2c(C)cc(/C=N/NC(=O)CN(c3c(C)cccc3C)S(C)(=O)=O)c2C)c1 ?
Pyk2 oligo antag: inactive

How did Cc1ccc(-c2c(C#N)c(N)n3c(nc4ccccc43)c2C#N)cc1 do in these assays?
Cav32 inh: inactive; Pyk2 oligo antag: -4.02

Results for O=C(NCCN1Cc2ccccc2C1=O)c1cccs1 ?
M1 ag: inactive; Cav32 inh: inactive; M1 antag: inactive; Pyk2 oligo antag: inactive

How did Cc1cc(Nc2cnc3ccccc3n2)n(-c2ccccc2)n1 do in these assays?
Cav32 inh: -4.62; Pyk2 oligo antag: inactive

What do the screens show for `CC(C)(C)NS(=O)(=O)c1ccc2nc(NC(=O)Cc3cccs3)sc2c1`?
M1 ag: inactive; Cav32 inh: -4.2; M1 antag: inactive; Pyk2 oligo antag: inactive

Results for CCOC(=O)c1[nH]c2ccccc2c1CCCN1C(=O)c2ccccc2C1=O ?
Cav32 inh: inactive; Pyk2 oligo antag: -3.03

What do the screens show for `O=C(CSc1nnc(-c2ccccn2)n1Cc1ccco1)c1ccc(Cl)cc1`?
M1 ag: inactive; Cav32 inh: -4.99; M1 antag: inactive; Pyk2 oligo antag: inactive

What do the screens show for `C/C(CC(C)(C)C1CCCCC1)=N\NC(N)=S`?
Cav32 inh: -4.6; Pyk2 oligo antag: inactive

What do the screens show for `COc1ccc(OC)c(/C(O)=C/C(=O)C(=O)Nc2cc(C)cc(C)c2)c1`?
Cav32 inh: -9.1; Pyk2 oligo antag: inactive

What do the screens show for `Cc1cc(C(=O)OCc2nnc(-c3ccccc3)o2)c(C)n1-c1ccccc1`?
M1 ag: inactive; Cav32 inh: inactive; M1 antag: inactive; Pyk2 oligo antag: inactive

Results for CCCCNC(=O)N1CCOCCOCCN(C(=O)NCCCC)CCOCCOCC1 ?
M1 ag: inactive; Cav32 inh: inactive; M1 antag: inactive; Pyk2 oligo antag: inactive

How did CCOC(=O)c1ccccc1NC(=O)CSc1nnc(COc2ccccc2)n1CC do in these assays?
M1 ag: inactive; Cav32 inh: -5.66; M1 antag: inactive; Pyk2 oligo antag: inactive

Results for Cc1cc(C)c2c(n1)nn1c(N3CCN(Cc4ccccc4)CC3)cc(C)nc21 ?
M1 ag: inactive; M1 antag: inactive; Pyk2 oligo antag: inactive

What do the screens show for `COc1ccc(C2/C=C\CN(C(=O)NC(C)C)CC(=O)N2Cc2ccc(F)cc2)cc1` (centres undefined)?
Cav32 inh: inactive

Results for CCOC(=O)/C(=C\c1ccccc1)C(=O)c1cc(C(C)=O)c(Nc2ccccc2)s1 ?
Cav32 inh: inactive; Pyk2 oligo antag: -3

Results for CC(C)=C1C2CCC1C1C(=O)N(NC(=O)COc3ccc(Cl)c(C)c3)C(=O)C21 (centres undefined) ?
Cav32 inh: -5.3; Pyk2 oligo antag: inactive

What do the screens show for `COc1cccc(NC(=S)N2CCN(C/C=C/c3ccccc3)CC2)c1`?
Cav32 inh: -4.91; Pyk2 oligo antag: inactive

How did CC(=O)N1N=C(c2cccc([N+](=O)[O-])c2)OC1c1ccc(Cl)cc1Cl (centres undefined) do in these assays?
Cav32 inh: inactive; Pyk2 oligo antag: inactive

How did O=S(=O)(c1ccc(Oc2ccc(Cl)cc2)c(S(=O)(=O)N2CCCCC2)c1)N1CCCCC1 do in these assays?
Cav32 inh: -3.49; Pyk2 oligo antag: inactive

Results for CCSc1nnc(NC(=O)CSc2nccn2-c2cccc(C)c2C)s1 ?
M1 ag: inactive; Cav32 inh: -7.08; M1 antag: inactive

Results for Cc1cc(=O)[nH]c(SCC(=O)N2CCCCCC2)n1 ?
M1 ag: inactive; Cav32 inh: inactive; M1 antag: inactive; Pyk2 oligo antag: inactive

How did COC(=O)c1c(C)oc2ccc(N(C(=O)c3ccncc3)S(=O)(=O)c3ccccc3)cc12 do in these assays?
Cav32 inh: -4.1; Pyk2 oligo antag: inactive

Results for CCOC(=O)c1ccc(-n2c(O)c(/C=N/NC(=O)C3COc4ccccc4O3)c3ccccc3c2=O)cc1 (centres undefined) ?
Pyk2 oligo antag: inactive

What do the screens show for `O=C(COc1ccccc1Cl)Nc1ccc2c(c1)OCCO2`?
M1 ag: inactive; Cav32 inh: inactive; M1 antag: inactive; Pyk2 oligo antag: inactive

What do the screens show for `COC(=O)[C@H]1C[C@H]1[C@@H](NC(=O)c1ccc[nH]1)c1ccccc1`?
Cav32 inh: inactive

Results for O=C(NCCCn1ccnc1)C(Cc1ccc([N+](=O)[O-])cc1)N1C(=O)c2ccccc2C1=O (centres undefined) ?
Cav32 inh: inactive; Pyk2 oligo antag: inactive

Results for CCn1c(COc2ccccc2)nnc1SCC(=O)Nc1cc(OC)ccc1OC ?
M1 ag: inactive; Cav32 inh: inactive; M1 antag: inactive; Pyk2 oligo antag: inactive

What do the screens show for `CN(C)/C=C1\C(=O)c2ccc(N(C)C)nc2CC1c1ccccc1` (centres undefined)?
M1 ag: inactive; M1 antag: inactive

How did COc1ccc(CNS(=O)(=O)c2cccc(S(=O)(=O)N3CCOCC3)c2)cc1 do in these assays?
Cav32 inh: -4.41; Pyk2 oligo antag: inactive

What do the screens show for `N#CCSc1nc2c(c(=O)n1Cc1ccco1)C1(CCCC1)Cc1ccccc1-2`?
M1 ag: inactive; Cav32 inh: -6.2; M1 antag: inactive; Pyk2 oligo antag: inactive

High-throughput results deposited in PubChem BioAssay by several laboratories.
